tested on: gramicidin D channels in DC22:1PC lipid vesicles (bilayer-modifying potency); experiment: initial Tl+ fluorescence quench rate relative to no-drug control (NormRate, gramicidin monomer-dimer shift) (ratio (fold of control)); higher = stronger bilayer-modifying effect (equilibrium shifted toward conducting dimers), active = 1.5 or more; conditions: 10 µM; lipid concentration 50 µM; temperature: 25 °C
Experimental: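 Stopped-flow fluorescence quench assay: ANTS-loaded DC22:1PC large unilamellar vesicles doped with gramicidin D (1:2000), 50 µM lipid, equilibrated 10 min with 10 µM drug (0.1% DMSO), mixed with Tl+ quench buffer at 25°C. Initial quench rate (Tl+ influx) was fitted with a modified stretched exponential and normalised to the no-drug control rate (NormRate); duplicates from two independent LUV preparations (triplicates for 7 drugs).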

Initial Tl+ fluorescence quench rate, inactive:
Cc1ccccc1CN1CCC(O)(c2ccc(Cl)c(C(F)(F)F)c2)CC1 1.14
CCOc1ccccc1C(=O)Nc1cccc(-c2nc3ncccn3c2C)c1 1.48
Cc1cc(Nc2ccncc2)n2nc(C)c(-c3ccccc3Cl)c2n1 1.03
CC(=O)N1CCc2cc3nc(C)cc(C)c3cc21 1.09
COc1cc(C(F)(F)F)nc2ccc(C)c(N)c12 1.03
O=C(NCCN1CCCC1)c1cc(NCCN2CCOCC2)nc2ccc(Cl)cc12 1.15
O=C(NC1=NCCS1)c1sc2cc(F)ccc2c1Cl 1.06
Cc1cc(C)nc(-n2nc(C)cc2Nc2ccccc2)n1 1.32
OCCc1ccc(Nc2nccc(-c3nnc4ccccn34)n2)cc1 1.01
c1cc(C2=NCCN2)cc(-c2cc(-c3ccc(C4=NCCN4)cc3)no2)c1 1.17
Nc1ncnc2[nH]nc(Cc3cccc4ccccc34)c12 1.15
O=C(Nc1ccnc(-c2cccnc2)n1)c1cc(C(F)(F)F)cc(C(F)(F)F)c1 1.2
O=C(Nc1cnc2ccccc2c1)c1cccc(-n2cnnn2)c1 1.26
O=C(NCc1nnc2n1CCCCC2)c1ccc(-c2ccc(F)cc2)o1 1.08
COc1ccc2nc(C)cc(OCC(=O)NCc3ccccc3)c2c1 1.06
CCCCS(=O)(=O)Nc1ccc2cnn(C)c2c1 1.36
COc1cc(N[C@H](C)CCCN)c2ncccc2c1 1.02

Initial Tl+ fluorescence quench rate, active:
COc1ccc(-c2nnc3ccc(-c4cccc(C(C)C)c4)cn23)cc1OC 2.38
COc1ccc(-c2cnc3cnc(-c4cccc(OC(C)C)c4)cn23)cc1 2.01
O=C1[C@@H](Oc2ccccc2)[C@@H](c2ccc(Cl)cc2)N1CCn1cnc2c(NCc3ccccc3)ncnc21 2.02
[H]/N=C(/N)Nc1ccc(-c2ccc(-c3ccc(N/C(N)=N/[H])cc3Cl)o2)c(Cl)c1 1.53
c1ccc(Oc2ccc(-c3cncc(-c4ccc5[nH]ccc5c4)n3)cc2)cc1 1.69

From the supplement of paper PMC9948646
